Only some compounds are listed: those with a hit (about 19% of all), similar ones and a draw of the others.
TDP1 cell CPT – growth inhibition of DT40 Tdp1-/-;hTDP1 cells with camptothecin (screen for TDP1 inhibitors); chicken DT40 Tdp1-/-;hTDP1 cells + 20 nM CPT, ATP luminescence, 48 h; Potency, µM (series often up to 46.2 µM), for the others: top-dose activity change, negative = growth inhibition, usual class: inhibitors; 420,000 tested, 12% active; also: potency is read from the fitted curve at half-maximal effect; % is scaled to controls: 0 for no effect and ±100 for the full control effect; nearly all actives have a fitted effect of over 55% in size
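Cell growth measured by CellTiter-Glo luminescence after a minimum 48 h, 37 C compound exposure with 20 nM CPT in Tdp1-knockout DT40 cells stably expressing hTDP1, seeded 400/well; qHTS titration format.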
Chronic BCR inh – blocks chronic active B-cell receptor signaling | ABC-DLBCL IkBa-CBG/CBR reporter, luminescence ratio, 4 h | Potency, µM (doses to about 46.1 µM), inactives show at the highest dose activity change, negative = inhibition, hits mostly inhibitors | 340,000 tested, 0.05% active | AID 493014; active = well fitted inhibition curve with a large enough effect in the signal ratio, with a control signal flat, not every such curve was filed as active; inconclusive = small, poorly fitted or top-dose-only effect, or effect the other way, or a change in a side signal; the % refers to the signal ratio;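 also: potency is read from the fitted curve at half-maximal effect; plate controls were basal doxycycline-induced cells for no effect and cells given 10 µM MG132 for full effect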
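TMD8 human ABC-DLBCL cells with doxycycline-inducible IκBα–green luciferase fusion and unfused red luciferase, in 0.5% FBS medium; compounds up to 46 uM, 4 h at 37C. Green/red luminescence ratio, filter-overlap corrected, fitted to concentration-response curves.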
SW480 rerep – inducers of DNA re-replication in SW480 colon cancer cells. SW480 DNA re-replication, Hoechst DNA content imaging, 48 h. Potency, µM (titrated, usually from 46.1 µM), inactives show top-dose re-replication activation, usual class: activators. 340,000 tested, 1.8% active. AID 624297; also: potency is read from the fitted curve at half-maximal effect; % of control where 0% means no effect; nearly all actives have a fitted effect of over 55% in size
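Quantitative HTS format with DMSO vehicle controls; 48 hr drug incubation at 37 C, then 40 min Hoechst staining and scanning imager measurement at 405 nm excitation.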
MCF10A rereplic – induces DNA re-replication in MCF 10a normal breast cells; MCF 10A DNA re-replication, Hoechst nuclear intensity, 48 h; Potency, µM (top dose mostly 46.1 µM), for inactives: at the top dose activity, positive = re-replication, actives largely listed as activators; 350,000 tested, 2.9% active; AID 624296; also: potency is read from the fitted curve at half-maximal effect; % of control where 0% means no effect; nearly all actives have a fitted effect of over 50% in size
TDP1 cell noCPT – qHTS for Inhibitors of human tyrosyl-DNA phosphodiesterase 1 (TDP1): qHTS in cells in absence of CPT; DT40 Tdp1-/- hTDP1 cells, no CPT, ATP luminescence, 48 h; Potency, µM (top dose mostly 46.2 µM), inactives show at the top dose activity change, negative = growth inhibition, actives largely listed as inhibitors; 420,000 tested, 15% active; AID 686978, 2013; also: potency is read from the fitted curve at half-maximal effect; % is scaled to controls: 0 for no effect and ±100 for the full control effect; nearly all actives have a fitted effect of over 55% in size
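Cells were dispensed at 400 per well, compounds added by pin tool, plates incubated ≥48 hr at 37 °C, then CellTiter-Glo added for 30 min at room temperature before luminescence reading. Line: DT40 Tdp1-/- complemented with hTDP1; camptothecin omitted.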
IL1B secr inh – blocks inflammasome-driven IL-1 beta release; 360,000 tested, 4.7% active; activity change, % at 57.5 µM; THP-1 LPS/ATP IL-1B secretion, AlphaLISA, 16 h; active compounds read low; in the data active = activity change below about -50%; inconclusive = mostly about -30% to -49%; also: % is scaled to controls: 0 for no effect and ±100 for the full control effect
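Secreted IL-1B measured by AlphaLISA bead assay after 16 h compound exposure of THP-1 cells; compounds (final up to 57.5 uM) added 1 h before LPS (250 ng/mL) and ATP (1.25 mM) stimulation; lower signal means less secretion.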
An asterisk follows results filed as active; ? = inconclusive; . = not tested or not shown; ! = repeats disagree; [ ] = dose if it differs, or a comment. Unless noted, calls follow the shape of the dose curve; as a rule, active = well fitted curve in the direction sought with a large enough effect; inconclusive = small, poorly fitted or top-dose-only effect, or another doubt; inactive = no such curve, though single readings can be large; an effect the other way counts as inactive or inconclusive.

SMILES	TDP1 cell CPT	Chronic BCR inh	SW480 rerep	MCF10A rereplic	TDP1 cell noCPT	IL1B secr inh
COc1ccc(Nc2cc(C(=O)NCCCN3CCN(c4ccccc4F)CC3)c3ccccc3n2)c(OC)c1	?	.	.	.	16µM*	.
c1ccc(COC2CCCN(Cc3nc(-c4cnccn4)no3)C2)nc1 (centres undefined)	-3%	-16%	8%	-5%	17%	8
O=C(c1cccc(S(=O)(=O)N2CCCCC2)c1)N(CCc1ccccc1)Cc1ccccc1	18µM*	15%	3%	14%	?	2
COCCN=c1scc(-c2cccs2)n1/N=C/c1ccc(O)c(O)c1O	?	16%	-10%	?	?	-27
CC1=C(C(=O)Nc2ccc(Cl)cc2)C(C(C)C)n2nc(SCc3ccc(Cl)cc3)nc2N1 (centres undefined)	16µM*	.	.	.	23µM*	.
O=C(/C=C/c1ccc2ccccc2n1)c1cc(Cl)ccc1O	?	-2%	11%	12%	?	-7
CCOC(=O)C1(C)CCCCN1C(=O)c1cccc(Cl)c1 (centres undefined)	21µM*	.	.	.	15µM*	17
COc1cc(/C=C2\CC/C(=C\c3ccc(OCCO)c(OC)c3)C2=O)ccc1OCCO	?	?	-1%	?	23µM*	-77*
COc1ccc(N2C(c3cc(OC)cc(OC)c3)=Cc3ccccc3C2CC(C)=O)cc1 (centres undefined)	?	.	.	.	16µM*	32
CN(Cc1cc(-c2ccccc2)on1)C(=O)c1cc(COc2c(F)cccc2F)on1	10µM*	1%	-4%	3%	?	-11
CCCCc1c(-c2ccccc2OC)ncn1Cc1ccc(-c2ccccc2)cc1	15µM*	.	.	.	21µM*	?
COc1cc(C2c3c(-c4cc(Cl)c(C)cc4O)n[nH]c3C(=O)N2Cc2cccnc2)ccc1O (centres undefined)	-6%	?	0%	17%	?	-59*
CC1(C2CC2)NC(=O)N(CC(=O)NCC(=O)Nc2ccc(F)c(F)c2F)C1=O (centres undefined)	-21%	2%	-4%	-1%	2%	-16
COCCn1c(=S)[nH]c2cc(C(=O)N3CCN(Cc4ccccc4)CC3)ccc2c1=O	-26%	.	.	.	?	.
COC(=O)C1=CN(c2cc(C)cc(C)c2)C=C(C(=O)OC)C1c1cccc(F)c1	18µM*	-2%	?	3.7µM*	13µM*	?
CC(=O)c1ccc(O)c(CC=C(C)C)c1O	-28%	.	13%	-4%	?	-2
CCCCn1c(N)c(N(C)C(=O)c2cc3c(s2)CCCCC3)c(=O)[nH]c1=O	-1%	0%	-5%	-1%	8%	-7
CCCN(C(=O)c1cccc(S(=O)(=O)N2CCN(C)CC2)c1)c1c(N)n(Cc2ccccc2)c(=O)[nH]c1=O	2%	1%	-10%	-1%	-23%	3
CCOc1ccc(C(=O)c2oc3ccccc3c2NC(=O)Cc2coc3cc(C)cc(C)c23)cc1	-3%	.	.	.	-3%	.
CCc1ccc(CNC(=O)CN2C(=O)CCn3nc(-c4cn(C)c5ccccc45)cc32)cc1	16µM*	.	.	.	-21%	.
CCOC(=O)c1cc2cc(OCc3ccccc3)ccc2nc1C	-19%	?	-8%	?	-25%	-13
CCCCN(CCCC)S(=O)(=O)c1ccc(N2CCCC2=O)c([N+](=O)[O-])c1	?	.	22%	19%	21µM*	15
Cc1ccc(O)c(N=Nc2ccccc2)n1	2.9µM*	.	-9%	0%	16µM*	-25
c1ccc(Cc2nc3ccccc3n2Cc2ccccc2)cc1	-21%	12%	6%	?	?	-9
O=C(/C=C/c1ccccc1)NCCSCc1ccc(Cl)cc1	4%	?	-6%	17%	3%	10
SMILES	TDP1 cell CPT	Chronic BCR inh	SW480 rerep	MCF10A rereplic	TDP1 cell noCPT	IL1B secr inh
CCc1ccc(NC(=O)Cn2nnc(-c3ccccc3N)n2)cc1	?	.	.	.	-23%	.
CCCCn1c(N)c(N(CC(C)C)C(=O)C2CCCO2)c(=O)[nH]c1=O (centres undefined)	8%	-2%	-1%	-1%	3%	14
O=C(O)CCSCC(=O)c1ccc2c(c1)OCCO2	-21%	10%	?	?	-20%	36
Cc1ccc(N(Cc2cccs2)C(=O)c2ccc(OC(C)C)cc2)cc1	21µM*	.	.	.	?	.
O=C(NCc1ccc(F)cc1)c1cccc(S(=O)(=O)N2CCOCC2)c1	2%	?	6%	4%	15%	-5
CN1/C(=C\C(=O)c2cncc(Br)c2)C(C)(C)c2ccccc21	3.7µM*	-2%	?	16µM*	2.6µM*	-51*
O=C(NNS(=O)(=O)c1ccccc1[N+](=O)[O-])c1ccccc1[N+](=O)[O-]	13%	5%	0.52µM*	-14%	1%	16
CSc1nc(S(C)(=O)=O)nc2[nH]c(=O)[nH]c12	-6%	.	-1%	0%	1%	4
O=C(CSc1nc2ccsc2c(=O)n1Cc1ccccc1Cl)NCc1ccc(F)cc1	16µM*	.	.	.	21µM*	.
CCN=c1scc(C)n1/N=C/c1ccc(O)c(O)c1O	15µM*	-10%	-2%	-3%	7.3µM*	-17
O=C(c1ccccc1)c1cccc(NC(=O)c2ccc(Br)o2)c1	?	?	14%	?	?	-64*
O=C(CN1C(=O)/C(=C/c2ccccc2F)Sc2ccccc21)NCC1CCCO1 (centres undefined)	?	0%	?	7%	?	-9
O=C(Cn1cc(C(=O)c2ccco2)c2ccccc21)NC1CC1	17%	16%	-4%	-2%	-1%	21
COc1ccc2nc3ccccc3nc2c1N	?	?	13%	?	8.2µM*	-63*
Cc1cn(C2CCCCO2)c(=O)[nH]c1=O (centres undefined)	8%	.	1%	-1%	-2%	3
Cn1c(=O)cc(SCC(=O)NCCC2=CCCCC2)c2ccc(Cl)cc21	-28%	-1%	-9%	-7%	-21%	-2
COc1cc(NC(=O)c2ccc(Cl)cc2)c(OC)cc1NC(=O)CN1CCCCC1	?	6%	?	?	18µM*	-84*
